An excerpt weighted towards active compounds, which were near 3.2% of everything screened.
Casp7 inh: qHTS Assay for Allosteric/Competitive Inhibitors of Caspase-7; P55210; recombinant caspase-7, Ac-DEVD-AFC fluorescence rate; Potency, µM (doses to about 57.5 µM), for the others: at the top dose activity change, negative = inhibition, actives largely listed as inhibitors; 75,000 compounds, 0.02% hits; active = well fitted inhibition curve with a large enough effect in the main read-out, with a control signal flat, not every such curve was filed as active; inconclusive = small, poorly fitted or top-dose-only effect, or a change in a side signal; also: % of control where 0% means no effect
ALOX15 inhib: qHTS Assay for Inhibitors of 15-hLO (15-human lipoxygenase); Polyunsaturated fatty acid lipoxygenase ALOX15 (Homo sapiens), P16050; purified 15hLO-1, xylenol orange hydroperoxide absorbance; Potency, µM (titrated, usually from 57.1 µM), for inactives: at the top dose activity change, negative = inhibition, hits mostly inhibitors; 74,000 compounds, 1.4% hits; also: % is scaled to controls: 0 for no effect and ±100 for the full control effect; nearly all actives have a fitted effect of over 55% in size
Target sequence (P16050 whole entry, looked up): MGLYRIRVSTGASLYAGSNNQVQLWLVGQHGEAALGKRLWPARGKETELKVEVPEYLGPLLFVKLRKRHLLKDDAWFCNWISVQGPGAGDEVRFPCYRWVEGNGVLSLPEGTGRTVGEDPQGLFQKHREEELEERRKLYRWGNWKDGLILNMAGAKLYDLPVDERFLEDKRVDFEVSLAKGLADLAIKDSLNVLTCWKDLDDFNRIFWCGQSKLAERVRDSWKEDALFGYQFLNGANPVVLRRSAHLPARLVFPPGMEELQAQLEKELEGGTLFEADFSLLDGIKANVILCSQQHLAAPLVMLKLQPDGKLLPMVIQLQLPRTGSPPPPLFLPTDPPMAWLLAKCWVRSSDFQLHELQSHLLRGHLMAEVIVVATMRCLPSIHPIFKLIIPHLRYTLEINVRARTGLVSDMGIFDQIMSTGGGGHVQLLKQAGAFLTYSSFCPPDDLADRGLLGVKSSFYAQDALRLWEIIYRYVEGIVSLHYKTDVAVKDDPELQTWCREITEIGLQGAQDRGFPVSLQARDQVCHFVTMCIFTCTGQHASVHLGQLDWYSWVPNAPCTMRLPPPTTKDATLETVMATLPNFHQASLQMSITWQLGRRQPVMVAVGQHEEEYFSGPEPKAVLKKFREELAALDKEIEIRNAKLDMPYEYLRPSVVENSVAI
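Purified human 15hLO-1 (40 nM final) in 25 mM Hepes pH 7.5, 0.01% Triton X-100 was preincubated with compound 15 min at room temperature, then reacted 6 min with 50 uM arachidonic acid; hydroperoxide detected by Fe-XO, 573/405 nm absorbance ratio.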
Pol III holo inh: qHTS Assay for Inhibitors of DNA Polymerase III Holoenzyme System; reconstituted DNA polymerase III holoenzyme replication, biochemical; Potency, µM (series often up to 57.1 µM), for the others: at the highest dose activity change, negative = inhibition; 71,000 compounds, 0.25% hits; also: % is scaled to controls: 0 for no effect and ±100 for the full control effect
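Reconstituted *E. coli* holoenzyme (0.35 nM Pol III, 1 nM beta, 154 nM SSB, 2 nM primase) was preincubated with compound for 15 min at RT. Synthesis on 1.4 nM ssM13Gori ran 35 min, then was stopped with PicoGreen/EDTA and read as dsDNA fluorescence.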
Tau fil binding: qHTS Assay for Tau Filament Binding; Potency, µM (top dose mostly 57.1 µM), inactives show at the highest dose activity change, negative = inhibition; AID 596, 2007; 71,000 compounds, 2% hits; recombinant tau filaments, thioflavin S fluorescence, 15 h; filaments grown with octadecylsulfate alongside compound;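 also: % is scaled to controls: 0 for no effect and ±100 for the full control effect; actives lower thioflavin S fluorescence by blocking filaments or displacing dye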
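Read-out: ThS fluorescence, 450 nm excitation/510 nm emission; lower signal marks blocked filament formation or displaced dye. Tau at 1 uM with 30 uM ODS, 10 uM ThS, 5 mM DTT, 100 mM NaCl, 10 mM HEPES pH 7.4; 15 h, 37 C.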
Caspase-1 inhib: qHTS Assay for Allosteric/Competitive Inhibitors of Caspase-1 | P29466 | Caspase-1 enzyme, Ac-WEHD-AFC fluorogenic rate | Potency, µM (highest dose often 57.5 µM), for the others: at the highest dose activity change, negative = inhibition, usual class: inhibitors | 75,000 compounds, 0.03% hits | AID 900, 2007;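 also: plate controls were vehicle for no effect and no substrate for full effect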
* hit, by the source's call; u = inconclusive; x = no result given; [ ] = another dose, or the depositor's remark. Unless noted, calls follow the shape of the dose curve; as a rule, active = well fitted curve in the direction sought with a large enough effect; inconclusive = small, poorly fitted or top-dose-only effect, or another doubt; inactive = no such curve, though single readings can be large; an effect the other way counts as inactive or inconclusive. Potency is read from the fitted curve at half-maximal effect.

SMILES	Casp7 inh	ALOX15 inhib	Pol III holo inh	Tau fil binding	Caspase-1 inhib
COC(=O)NC1CCS(=O)(=O)C1 (stereo unspecified)	2%	10%	-7%	6%	0%
CSCC[C@@H](C(=O)O)N(C)C	0%[11.5 µM]	4%[11.4 µM]	-8%[11.4 µM]	2%[11.4 µM]	-2%[11.5 µM]
Cc1cccc(OCC(=O)Nc2ccc(N3CCCC3)cc2)c1C	-1%	u	2%[11.4 µM]	u	-4%
CC(C)(C)[C@@]1(O)CCN2C[C@@H]3c4ccccc4CCc4cccc(c43)[C@@H]2C1	1%	-14%	-6%	-3%	5%
Cc1noc(C)c1-c1cc(NC2CCNCC2)ncn1	-2%	16µM*	-3%	-6%	0%
CC(CN(C)C)NC(=O)c1ccc(Cc2nc3ccccc3[nH]2)cc1 (stereo unspecified)	3%	-3%	x	x	-2%
CC(=O)OCC1OC(Oc2cc(OC(C)=O)c3c(=O)cc(-c4ccc(OC(C)=O)c(OC(C)=O)c4)oc3c2)C(OC(C)=O)C(OC(C)=O)C1OC(C)=O (stereo unspecified)	u	7%[25.6 µM]	x	x	x
COC(=O)C(C(=O)OC)C1O[C@@]23COCCC2(C)C3c2ccccc21 (stereo partly specified)	-1%[11.5 µM]	9%[11.4 µM]	x	x	-1%[11.5 µM]
Nc1ncnc2nc(-c3ccc(N4CCOCC4)nc3)cc(-c3cccc(Br)c3)c12	u	10µM*	x	x	x
O=C(NCCCCN1CCCC1)c1ccc(Cc2nc3ccccc3[nH]2)cc1	0%	4%	x	x	-1%
O=C(Nc1ccccc1)N1CC=C(c2ccc(F)cc2)CC1	-3%	u	-3%	-4%	-4%
CCOc1ccc2nc(NC(=O)COC)sc2c1	-2%	1%	-1%	-4%	1%
CCOc1ccccc1C(=O)Nc1nccs1	4%	7.9µM*	-8%	0%	1%
Cc1cc(C)c2cc(CN(Cc3ccc4c(c3)OCO4)Cc3nnnn3Cc3ccco3)c(=O)[nH]c2c1	u	10µM*	-25%	38%	u
CCOc1ccc2c(c1)N(C(=O)CN1C(=O)CCC1=O)C(C)(C)C=C2C	0%	14%	-4%	-1%	0%
COc1ccc2nc(NC(=O)c3cnccn3)sc2c1	-8%	6%	2%	5µM*	0%
O=C(NCCSc1c[nH]c2ccccc12)c1ccc(Br)o1	-1%	25µM*	-4%	1%	-5%
Cc1nc2cncnc2n(Cc2ccccc2Cl)c1=O	-9%	12%	-3%	16µM*	-1%
COc1cccc(C(=O)NCC(c2cccnc2)N2CCN(c3ccccc3OC)CC2)c1 (stereo unspecified)	-6%	13µM*	-3%	121%	-9%
CCC(CC)COC(=O)C(C#N)c1nc2ccccc2nc1N1CCOCC1 (stereo unspecified)	-29%	-26%	-7%	3.2µM*	-21%
CCOC(=O)N1CCN(c2nc(SC)nc3sc4c(c23)CC(C)(C)OC4)CC1	-2%	u	-7%	16µM*	-1%
C[N@@+]1(Cc2ccc(Cl)c(Cl)c2)CCC[C@@H]1c1ccc[n+](Cc2ccc(Cl)c(Cl)c2)c1	-5%[11.5 µM]	9%[11.4 µM]	-5%[11.4 µM]	u	3%[11.5 µM]
Nc1[nH]c(=S)[nH]c(=O)c1N=Nc1c(Br)cc(S(N)(=O)=O)cc1Br	-2%[11.5 µM]	2%[11.4 µM]	-9%[11.4 µM]	-2%[11.4 µM]	1%[11.5 µM]
COc1ccccc1N1CCN(CCN(C(=O)c2ccc(I)cc2)c2ccccn2)CC1	x	x	-2%	2%	x
Cc1nc2ccccc2c2oc(C(=O)N3CCc4ccccc4C3)cc12	-9%	20µM*	-12%	416%	-4%
SMILES	Casp7 inh	ALOX15 inhib	Pol III holo inh	Tau fil binding	Caspase-1 inhib
COC(=O)NC(CC(C)=O)c1ccc(Cl)cc1 (stereo unspecified)	1%[11.5 µM]	10%[11.4 µM]	x	x	-4%[11.5 µM]
O=C(C1CCN(S(=O)(=O)c2cccc3nsnc23)CC1)N1CC=C(c2ccccc2)CC1	-1%	u	-2%	20µM*	-2%
Oc1c(C(O)(c2ccccc2)c2ccc3ccccc3c2O)ccc2ccccc12	-3%[11.5 µM]	-28%[11.4 µM]	-7%[11.4 µM]	1.3µM*	0%[11.5 µM]
COc1cccc(-c2nccc(NCCc3c[nH]c4ccc(OC)cc34)n2)c1	-7%	-24%	7%	25µM*	-4%
Cc1[nH]c2ccccc2c1SCCNC(=O)c1ccc(Br)o1	-2%	-17%	0%	-8%	-1%
Cc1ccc(NCc2nc3ccccc3n2C)cc1	-5%	16µM*	-10%	-1%	0%
CS(=O)(=O)c1ccc(/C=N\NC(N)=S)cc1	-3%[11.5 µM]	-1%[11.4 µM]	-4%[11.4 µM]	-1%[11.4 µM]	-1%[11.5 µM]
CC(C)(C)c1ccccc1OCCCCCNCCO	-1%	-15%	-3%	10µM*	-1%
Cc1nc(NCCO)c2nc(-c3ccccc3)n(CCCN(C)C)c2n1	0%	2%	-3%	3%	-1%
COC(=O)[C@@]1(Cc2ccccc2)[C@H]2c3cc(C(=O)N(C)C)n(Cc4ccc(S(C)(=O)=O)cc4)c3C[C@H]2CN1C(=O)c1ccccc1	-6%	x	2%	2%	0%
N#CCCSC(=S)[C@H]1CCCC1=N	-1%[11.5 µM]	-6%[11.4 µM]	8%[11.4 µM]	5%[11.4 µM]	-5%[11.5 µM]
CCN(CC)CCCNC(=O)c1ccc(-n2c(=O)c(=O)[nH]c3ccccc32)cc1	-2%	0%	x	x	0%
COc1ccc2[nH]cc(CCNc3ccnc(-c4ccc(C(=O)N(C)C)cc4)n3)c2c1	-5%	7%	-5%	-6%	-3%
O=C(Nc1ccc(N2CCCC2)cc1)c1ccc(Br)o1	-3%	u	-16%[11.4 µM]	3.2µM*	-3%
COC(=O)CCCCCN1C(=O)NC(CC2CC2)C(C(=O)OCc2ccccc2)=C1C (stereo unspecified)	-4%	-19%	1%	25%	-6%
CCCSc1nnc2c(n1)OC(c1cccn1C)N(C(C)=O)c1ccccc1-2 (stereo unspecified)	1%	-4%	x	x	-1%
O=C1NCCCC2c3c(cc(Br)c(O)c3Br)OC12N1CCOCC1 (stereo unspecified)	0%	-13%	-6%	0%	-2%
Cn1c(-c2ccccc2)cc2c3no[n+]([O-])c3ccc21	-5%	-3%	-1%	10µM*	-4%
Cc1ccc(S(=O)(=O)N2CCC(C(=O)N[C@@H](C)C(=O)Nc3ccc4c(c3)OCO4)CC2)cc1	-2%	-16%	-5%	10µM*	0%
O=C1CCNc2cc3ccccc3cc21	u	u	-16%	20µM*	x
O=S(=O)(c1cccc2nsnc12)N1CCc2ccccc2C1	-3%	-4%	2%	20µM*	-2%
Cc1nc(N2CCOCC2)c2nc(-c3ccccc3)n(CCCN3CCCCC3C)c2n1 (stereo unspecified)	0%	4%	2%	54%	0%

Compound activity from PubChem BioAssay.
